Assay results from the supplement of paper PMC10941209.
A number with no mark means an inactive call.

What follows are compounds tested on Toxoplasma gondii RH 2F1 tachyzoites (intracellular in HFF) (assay: parasite survival relative to DMSO control; higher = less antiparasitic activity, active = 20 or less). Settings: 1 µM; 72 h.
How it was run: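 Survival is the β-galactosidase-derived signal from intracellular Toxoplasma gondii RH-2F1 tachyzoites, expressed as a percentage of infected wells treated with DMSO. HFF cells (5 × 10^3 cells/well, 96-well plates) were infected with 5 × 10^3 parasites in D2 medium for 3 h and then treated with compound at 1 μM for 72 h at 37°C in 5% CO2. After lysis, CPRG was added and absorbance at 570 nm was read at 30 min, with 2 or more biological replicates.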

| SMILES | parasite survival |
| --- | --- |
| Oc1c(C(Nc2ccccn2)c2ccccc2)ccc2cccnc12 (centres undefined) | 23.6% |
| CN(C)CCNC(=O)c1cccc2cccnc12 | 62% |
| CC(C)(C)NC(=O)[C@@H]1C[C@@H]2CCCC[C@@H]2CN1C[C@@H](O)[C@H](Cc1ccccc1)NC(=O)[C@H](CC(N)=O)NC(=O)c1ccc2ccccc2n1 | 39% |
| CC(C)(C)OC(=O)NCc1ccc(C(=O)N[C@H]2CCOC2=O)cc1 | 35% |
| CC(C)Oc1ccc(-c2nc(-c3cccc4c3CC[C@@H]4NCCO)no2)cc1C#N | 41.9% |
| O=C(NCCN1CCCCC1)c1cccc(C(F)(F)F)c1 | 67.5% |
| O=C(Cc1ccccc1F)Nc1nc2ccccc2[nH]1 | 38.1% |
| O=C(O)c1ccc(-n2nc(-c3ccccc3O)nc2-c2ccccc2O)cc1 | 25.7% |
| O=C(CSc1nnc(Br)n1-c1ccc(C2CC2)c2ccccc12)Nc1ccc(C(=O)O)cc1Cl | 61% |
| CC(C)(C)c1cccc(-c2nc3cc(C(=N)N)ccc3[nH]2)c1O | 50.5% |
| Nc1nnnn1CCOc1c2[nH]c3ccc(Cl)cc3c2cc2c1[nH]c1ccc(Cl)cc12 | 28.5% |
| O=[N+]([O-])c1cn2c(n1)OC[C@@H](OCc1ccc(OC(F)(F)F)cc1)C2 | 45.2% |
| O=C(N[C@H](Cc1cccc2ccccc12)C(=O)NCCc1c[nH]cn1)C1Cc2ccccc2C1 | 33.7% |
| CSc1ccc2c(c1)C(N1CCN(C)CC1)Cc1ccccc1S2 (centres undefined) | 34.5% |
| CCc1cc(CCC(=O)Nc2ccccc2O)c(O)nc1C | 70.1% |
| CCOC(=O)N1CCN(c2ccc(Cl)cc2)CC1 | 54.3% |
| O=S(=O)(NCB(O)O)c1ccc(-c2nnn[nH]2)cc1C(F)(F)F | 34.1% |
| [N-]=[N+]=N[C@H]1C[C@H](n2ccc(=O)[nH]c2=O)O[C@@H]1CO | 73.1% |
| c1ccc(-c2nnc3c4ccccc4c(N4CCNCC4)nn23)cc1 | 11.3% (active) |
| Nc1nc(F)nc2c1ncn2[C@H]1O[C@@H](CO)[C@H](O)[C@@H]1O | 30% |

| SMILES | parasite survival |
| --- | --- |
| CCCc1ccc(-c2cc3cn([C@H]4C[C@H](O)[C@@H](CO)O4)c(=O)nc3o2)cc1 | 61.6% |
| O=C(N[C@H](CCS)C(=O)N[C@H](Cc1ccccc1)C(=O)O)c1cc2ccccc2[nH]1 | 45.8% |
| O=C(/C=C/n1cnc(-c2cc(C(F)(F)F)cc(C(F)(F)F)c2)n1)NNc1cnccn1 | 20.8% |
| CCc1ccccc1OCCN1CCCCCC1 | 47.2% |
| COc1ccc2cc3[n+](cc2c1OCCN(CCn1cncn1)Cc1ccc(F)cc1F)CCc1cc2c(cc1-3)OCO2 | 47.3% |
| NC(=O)c1ccc(I)c([N+](=O)[O-])c1 | 59.1% |
| COc1ccc(NC(=O)CC2Sc3ncnn3C2=O)cc1 (centres undefined) | 22.1% |
| CN(O)C(=O)c1cc2c(CN3CCC[C@H]3C(N)=O)cn(Cc3ccc(F)cc3)c2cn1 | 76.7% |
| O=c1nc(N2CCN(CC3CCCCC3)CC2)sc2c([N+](=O)[O-])cc(C(F)(F)F)cc12 | 43.6% |
| O=C(Nc1[nH]c(=O)ncc1F)c1ccccc1 | 84.3% |
| CNC(=O)C1O[C@@H](n2cnc3c(NCc4cccc(I)c4)nc(Cl)nc32)[C@H](O)[C@@H]1O (some centres undefined) | 68.3% |
| CC(C)(C)c1ccc(C(Cn2cccc(C(F)(F)F)c2=O)NC2Cc3ccccc3C2)cc1 (centres undefined) | 51.5% |
| NCC(=O)Nc1ccc(-n2nc(C(F)(F)F)cc2-c2ccc3c(ccc4ccccc43)c2)cc1 | 13.7% (active) |
| COc1cc(Cc2cnc(N)nc2N)c2c(c1OC)OC(C1CC1)C=C2 (centres undefined) | 10.4% (active) |
| O=C(NC(=O)N1CCCc2ccccc21)c1cccc(Cl)c1 | 28.3% |
| Cc1c(CN(C)C(=O)/C=C/c2cnc3c(c2)C(C)(C)C(=O)N3)oc2ccccc12 | 54.1% |
| O=c1cc(Nc2ccc3ccccc3c2)[nH]c(=O)[nH]1 | 53.3% |
| NC(=O)c1cnccn1 | 52.5% |
| CCc1nc(N)nc(N)c1C#CC(C)c1cc(OC)cc(-c2ccncc2)c1 (centres undefined) | 4.08% (active) |
